# Measured values taken from PubChem BioAssay (NCI).
# About 83,000 compounds went through this panel and 20% of them were active in at least one assay; those are over-represented in the sample as a whole.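 Each cell line was grown in a 96-well plate and treated with one concentration of compound for 48 hours. Values below 10 were considered active.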 Unmarked numbers belong to inactive results. Activity calls are given as the source filed them.
# Tested on: RPMI-8226 leukemia
# Assay: NCI-60 one-dose screen, 48 h (100 = growth as untreated, 0 = no growth, -100 = all killed)
# Conditions: 10 µM unless noted
row,Compound,growth
1,COc1ccc2c(c1)OC13Oc4cc(OC)ccc4C=C1CCCCC3=C2,97.8%
2,C/C(=N/Nc1nc2ccccc2n1C)c1ccccn1,-17.5% (active)
3,Cc1nc2sc(C(=O)Nc3cccc4ccccc34)c(N)c2cc1C(C)O (configuration not stated),18%
4,N#Cc1c(-c2ccc(F)cc2)c(C#N)c2c(C#N)c(N)nn2c1N,104%
5,CCOc1ccc(C2N(c3cc(OC)c(OC)c(OC)c3)C(=O)C2(F)F)cc1 (configuration not stated),14.6%
6,CCOc1ccccc1C(=O)/C=C/c1cc2ccccc2[nH]c1=O,-12.1% (active)
7,Cc1ccc(C2=N[C@H]3CCC[C@@H]3N(c3ccccc3)C(C(Cl)Cl)=N2)cc1,111%
8,COc1cc(/C=C/CO)cc(OC)c1O[C@@H]1O[C@H](CO)[C@@H](O)[C@H](O)[C@H]1O,99.3%
9,COc1ccc(C(=S)c2cc(OC)c(OC)c(OC)c2)cc1OC(=O)CCl,26.9%
10,O=C1CCC23OC(c4ccccc4N12)C(O)C(O)C3O (configuration not stated),103%
11,COc1cc(/C=C/C(=O)c2cccs2)ccc1OCc1ccc(Cl)nc1,17.5%
12,O=c1c2ccccc2oc2ccc(OCCCCCN3CCCCCC3)cc12,57.3%
13,C=C1C(=O)O[C@H]2[C@H]1CC/C(COC(=O)NCC(=O)Nc1ccc(OC)c(C(N)=O)c1O)=C\CC[C@@]1(C)O[C@@H]21,2.96% (active)
14,COc1ccc(-c2[nH]c3ccccc3c2C=C(C#N)C#N)cc1,-43.8% (active)
15,COC(=O)/C=C/c1cc(OC(C)=O)c2c(c1)C(C(=O)OC)C(c1ccc(OC(C)=O)c(OC(C)=O)c1)O2 (configuration not stated),11.1%
16,Nc1cc(N)c(S(=O)(=O)O)cc1N=Nc1cc([N+](=O)[O-])ccc1O,98.8%
17,CC1CCN(CCCCCOc2ccc3oc4ccccc4c(=O)c3c2)CC1,60.1%
18,CCOC(=O)C1=C(C)n2nc(CC#N)c(C#N)c2NC1c1ccc(Cl)cc1 (configuration not stated),101%
19,Cc1cccc(C)c1NCc1nnc(-c2ccco2)o1,77.9%

row,Compound,growth
1,COC(=O)/C=C1\SC(=Nc2cccc(Cl)c2)N(CCc2c[nH]c3ccccc23)C1=O,-25% (active)
2,COc1ccc(C(C)c2cc(OC)c(OC)c(OC)c2)cc1 (configuration not stated),15.3%
3,CCO/C=N/S(=O)(=O)c1cc2c(cc1Cl)NC=NS2(=O)=O,104%
4,COc1ccc([C@H]2[C@@H](F)C(=O)N2c2cc(OC)c(OC)c(OC)c2)cc1F,15.3%
5,O=C(CN1N=C(c2ccc(F)cc2)CCC1=O)Nc1nccs1,103%
6,Nc1cc(N)nc(SCC(=O)O)n1,102%
7,CCOC(=O)NCCc1nc2c([nH]1)c(=O)n(C)c(=O)n2C,106%
8,CC1(c2ccccc2Cl)NC(=O)NC1=O (configuration not stated),102%
9,C=C1C(=O)O[C@H]2[C@H]1CC/C(COC(=O)n1ccnc1)=C\CC[C@@]1(C)O[C@@H]21,85.3%
10,COc1ccccc1-c1ccc2nc(NC(=O)Nc3cc(C(F)(F)F)cc(C(F)(F)F)c3)sc2c1,-15.9% (active)
11,O=C1NC(SCc2ccc(F)cc2)=N/C1=C/c1cccc(OCc2ccc(Cl)cc2)c1,53.5%
12,O=C(CCc1nnc2sc(OCc3ccccc3)nn12)c1nc2ccc([N+](=O)[O-])cc2[nH]1,106%
13,Nc1c(C(=O)Nc2ccccn2)sc2nc3c(cc12)CCCC3,55.9%
14,Cc1nnc(/N=C2\NC(=O)/C(=C/c3ccsc3)S2)s1,94%
15,Cc1cc(Nc2nc(SCc3ccc(C(=O)Nc4ccc(F)cc4N)cc3)nn3cccc23)n[nH]1,13.1%
16,Oc1c(CCl)cc(Cl)cc1Cc1cc(Cl)cc(Cc2cc(Cl)cc(CCl)c2O)c1O,4.65% (active)
17,COc1ccc(C2N(c3cc(OC)c(OC)c(OC)c3)C(=O)C2(F)F)cc1F (configuration not stated),20.8%
18,COc1cc2c(cc1OC)C(Sc1ccc(Cl)cc1)c1c(nc(N)c(C#N)c1N)O2 (configuration not stated),-24.2% (active)
